From PubChem BioAssay (NCI)
Several values for one entry are separate records, joined by “and”; a condition that tells them apart may be missing. Equal entries are not always repeated. This is part of a sample that, as a whole, favours compounds with a hit. Of some 83,000 tested, about 20% had one in any assay.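 Treatment: one concentration, 48 hours, 96-well format. Scoring: percent growth, with anything below 10 considered active.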 Values without a mark were called inactive. Activity calls are given as the source filed them.

The compounds below were run on MDA-MB-468 breast (assay: NCI-60 one-dose screen, 48 h (100 = growth as untreated, 0 = no growth, -100 = all killed)). Conditions: 10 µM unless noted.
Work on `Nc1c(C(=O)Nc2ccc(Cl)cc2)cc(-c2nc3ccccc3s2)c(=O)n1NS(=O)(=O)c1ccc(Cl)cc1` yielded a growth of 110%. `N#Cc1ccc(-c2ccc3c(c2)NC(=O)/C3=C\c2ccc[nH]2)cc1` was tested, and the growth was -18.2% (active). With `C[C@H]1[C@H]2[C@H]3CC[C@@H]4[C@@]5(C)C/C(=C/c6cccnc6)C(=O)C(C)(C)[C@@H]5CC[C@@]4(C)[C@]3(C)CC[C@]23CO[C@]1(C)[C@@H](C(=O)/C=C\c1cccnc1)C3` the growth was -5.83% (active). With `CS(=O)(=O)c1ccc(C(=O)Nc2ccc(Cl)c(-c3ccccn3)c2)c(Cl)c1` the growth was 3.59% (active). Compound `COc1ccc(-c2nc(SCC(C)C)nc(Nc3ccccc3)c2C#N)cc1` has a growth of 80.7%. `CCN=C1C=CC(=C(c2ccc(N(CC)CC)cc2)c2ccc(N(CC)CC)cc2)c2ccccc21` was tested, and the growth was -74.1% (active). For `O=C1NN(C(=O)c2ccccc2)C(c2ccc(Cl)c(Cl)c2)=C/C1=C\c1ccc([N+](=O)[O-])cc1`, the growth was 84.2%. `COc1ccc(-c2ccc(-c3ccc(-c4ccc(C(=N)N)cc4)s3)s2)cc1OC` was tested, and the growth was -71.4% (active). `COc1ccc(-c2nc3sccn3c2-c2cc(-c3cc(OC)c(OC)c(OC)c3)on2)cc1` was tested, and the growth was 100%. `ClC1=C2NC=NC2n2c(nnc2-c2ccc(Cl)cc2)N1` (stereo not given) was tested, and the growth was 91.6%. `COc1ccc(OC)c(/C=C2\Oc3cc(O)ccc3C2=O)c1` showed a growth of 102%. In the case of `CCCCCCCC/C=C\CCCCCCCCOc1ccccc1CC(=O)NCC[N+]1(C)CCCCC1`, the growth was -9.98% (active). `Cn1ccnc1C(=O)/C=C/c1ccc(CC(=O)Nc2cc(C(F)(F)F)cc(C(F)(F)F)c2)cc1` was tested, and the growth was 78%. `O=C1CC2C=CCN2C=C1NC(=O)C1CCCCC1` (stereo not given) gave a growth of 96.2%. `O=C(CN1CCN(c2cc(=O)[nH]c3ccc(F)cc23)CC1)N(c1ccccc1)c1ccccc1` gave a growth of 98.6%. In the case of `COC(=O)c1c[n+]([O-])ccc1OC`, the growth was 106%. `Cc1cccc(C[C@H](NC(=O)Nc2ccc(Cl)cc2F)C(=O)N[C@@H]2C(=O)N3C[C@H](O)C[C@H]3C(=O)N3CCN(C)C[C@H]3C(=O)N[C@@H](C)C(=O)N3C[C@H](C)C[C@H]3C(=O)O[C@H]2C)c1` gave a growth of 15.7%. Work on `CCCN(CCC)CN(CCC)CCC` yielded a growth of 106%. With `Oc1nc(NCCc2ccccc2)sc1/C=C1\C=Nc2ncccc21` the growth was -2.06% (active) and -14.5% (active). In the case of `COc1ccc(-c2nc(Nc3ccc(-c4nc5ccccc5[nH]4)cc3)nc(N3CCOCC3)n2)cc1`, the growth was -1.23% (active). Work on `CCOc1ccc(Nc2nc3c(s2)C(=O)c2ccccc2C3=O)cc1` yielded a growth of 68.8%. With `Cc1ccc(S(=O)(=O)c2c(COC(=O)c3cccc(C)c3)c(-c3ccccc3)nn2C)cc1` the growth was -83.9% (active). Work on `S=c1nc2oc(-c3ccccc3)c(-c3ccccc3)c2c(/N=C\c2ccco2)[nH]1` yielded a growth of 91.6%. Work on `C=C[C@@H]1C[C@@H]2Cc3cc(Cl)ccc3N1O2` yielded a growth of 95.1%. `COC(=O)C(c1ccccc1)C(CC(=O)c1ccccc1)c1ccccc1` (stereo not given) showed a growth of 87.5%. `O=C(Cc1ccccc1)Nc1nnc(NC2CCN(c3nnc(NC(=O)Cc4ccccc4)s3)CC2)s1` was tested, and the growth was 125%. In the case of `COc1ccc(C/C(C)=C(\c2ccc(Cl)cc2)c2ccc(OCCCN(C)C)cc2)cc1`, the growth was 59.7%. For `Cn1c(N)c(N=Nc2ccc(S(=O)(=O)Nc3nccs3)cc2)c(=O)n(C)c1=O`, the growth was 116%. Work on `NC(=O)c1c(NC(=O)c2cccc(OC(F)(F)F)c2)sc2c1CCC(=O)C2` yielded a growth of 42%. For `Cc1nc2sc(C(=O)Nc3cccc4ncccc34)c(N)c2cc1C(C)O` (stereo not given), the growth was 44.9%. With `COc1cnc2c(c1)C(=O)c1c-2n(CCCN2CCNCC2)c(=O)c2cc(Cl)ccc12` the growth was 65.8%. Work on `Cc1ncc(C(=O)Nc2ccc(CN3CCN(C)CC3)c(C(F)(F)F)c2)cc1C#Cc1ccc(N)nc1` yielded a growth of 10.9%. For `COC(=O)[C@H]1CCCN1C(=O)C1CCCN1C(=O)[C@@H](Cc1ccccc1)NC(=S)Nc1cc(C(F)(F)F)cc(C(F)(F)F)c1` (stereo not given in full), the growth was 100% and 58.2%. For `Cc1c2cnccc2c(C)c2c1c1cc(C3OCCCO3)ccc1n2C`, the growth was -34% (active). For `NC(=O)c1ccc(-c2c3ccccc3cc3c2ccc2ccccc23)cc1`, the growth was -11.3% (active).
